From article PMC7862700, “An all-to-all approach to the identification of sequence-specific readers for epigenetic DNA modifications on cytosine”

These sequences were tested against CRX (Homo sapiens, UniProt O43186 1-299) (assay: DAPPL (digital affinity profiling via proximity ligation, sequencing); 10 mM Tris-HCl pH 7.5, 50 mM NaCl, 1 mM DTT, 4% glycerol, room temperature, 30 min; GST-TFs on glutathione beads, 16-mer random dsDNA library, 0.1% formaldehyde crosslink after washing; high values mean tight binding). Conditions: protein: recombinant; tags: N-terminal GST; dsDNA, one strand shown.
Sequence of CRX (O43186 whole entry, the tested form may be a part): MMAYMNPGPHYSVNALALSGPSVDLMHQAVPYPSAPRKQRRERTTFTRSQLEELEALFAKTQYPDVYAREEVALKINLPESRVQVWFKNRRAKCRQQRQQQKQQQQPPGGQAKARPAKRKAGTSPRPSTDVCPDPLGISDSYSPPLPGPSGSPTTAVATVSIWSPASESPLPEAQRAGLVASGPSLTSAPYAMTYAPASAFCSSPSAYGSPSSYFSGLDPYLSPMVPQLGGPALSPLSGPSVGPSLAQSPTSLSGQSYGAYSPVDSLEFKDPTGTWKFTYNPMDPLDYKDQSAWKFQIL
Procedure, shortened: (§1)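 Human transcription factors carrying a GST fusion were produced in yeast, bound to glutathione beads, tagged with DNA barcodes and pooled together with a tag-only sample. Each pool was held with 200 nmole of a random double-stranded 16-mer DNA library in Tris/NaCl/DTT/glycerol buffer for 30 min at room temperature, then washed, crosslinked in 0.1% formaldehyde, proximity-ligated with BsaI/T4 ligase (1 h, 37 °C), PCR-amplified and sequenced on an Illumina NextSeq500. Binding signal is the read frequency of each hexamer for a given factor divided by its frequency in the tag-only sample.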
With ATTGAT the binding signal was 1.46 fold enrichment (6-mer frequency, TF over GST control). For CATCTA, the binding signal was 1.29 fold enrichment (6-mer frequency, TF over GST control). With CTGATT the binding signal was 1.51 fold enrichment (6-mer frequency, TF over GST control). For CGAATA, the binding signal was 1.31 fold enrichment (6-mer frequency, TF over GST control). With AAGAAA the binding signal was 1.29 fold enrichment (6-mer frequency, TF over GST control). For AGTATT, the binding signal was 1.57 fold enrichment (6-mer frequency, TF over GST control). With TAAATG the binding signal was 1.69 fold enrichment (6-mer frequency, TF over GST control). For TTTTGT, the binding signal was 1.42 fold enrichment (6-mer frequency, TF over GST control). With TCTGCT the binding signal was 1.33 fold enrichment (6-mer frequency, TF over GST control). TTGAAA was tested, and the binding signal was 1.24 fold enrichment (6-mer frequency, TF over GST control). ACAATA was tested, and the binding signal was 1.19 fold enrichment (6-mer frequency, TF over GST control). For CCTAAG, the binding signal was 1.85 fold enrichment (6-mer frequency, TF over GST control). For CTCAAT, the binding signal was 1.25 fold enrichment (6-mer frequency, TF over GST control). For TACATA, the binding signal was 1.27 fold enrichment (6-mer frequency, TF over GST control). In the case of TATTTT, the binding signal is reported as 1.77 fold enrichment (6-mer frequency, TF over GST control). For TTAATG, the binding signal was 2.75 fold enrichment (6-mer frequency, TF over GST control). In the case of ATCGAT, the binding signal is reported as 1.25 fold enrichment (6-mer frequency, TF over GST control). For TCCATT, the binding signal was 1.35 fold enrichment (6-mer frequency, TF over GST control). With CGTTAA the binding signal was 1.7 fold enrichment (6-mer frequency, TF over GST control). For TCTAGC, the binding signal was 1.7 fold enrichment (6-mer frequency, TF over GST control). ATGCTA was tested, and the binding signal was 1.45 fold enrichment (6-mer frequency, TF over GST control). In the case of TTATGT, the binding signal is reported as 2.24 fold enrichment (6-mer frequency, TF over GST control). TCTTGA was tested, and the binding signal was 1.44 fold enrichment (6-mer frequency, TF over GST control). ATGCTT was tested, and the binding signal was 1.24 fold enrichment (6-mer frequency, TF over GST control). CATCCT was tested, and the binding signal was 1.21 fold enrichment (6-mer frequency, TF over GST control). For ACTGAT, the binding signal was 1.38 fold enrichment (6-mer frequency, TF over GST control). With TTACTC the binding signal was 1.91 fold enrichment (6-mer frequency, TF over GST control). For TTGCCC, the binding signal was 1.2 fold enrichment (6-mer frequency, TF over GST control). For ACGTCC, the binding signal was 1.01 fold enrichment (6-mer frequency, TF over GST control). With AATGTT the binding signal was 1.59 fold enrichment (6-mer frequency, TF over GST control). With AATAGT the binding signal was 1.19 fold enrichment (6-mer frequency, TF over GST control). With CCAATC the binding signal was 1.33 fold enrichment (6-mer frequency, TF over GST control). With GTATCC the binding signal was 1.22 fold enrichment (6-mer frequency, TF over GST control). For ACAATT, the binding signal was 1.13 fold enrichment (6-mer frequency, TF over GST control). In the case of TTCTTT, the binding signal is reported as 1.44 fold enrichment (6-mer frequency, TF over GST control). For TAAAAC, the binding signal was 1.66 fold enrichment (6-mer frequency, TF over GST control). For TCCTTC, the binding signal was 1.72 fold enrichment (6-mer frequency, TF over GST control). For TTCGTA, the binding signal was 1.52 fold enrichment (6-mer frequency, TF over GST control). For TAGCTA, the binding signal was 1.58 fold enrichment (6-mer frequency, TF over GST control). For TATTTG, the binding signal was 1.71 fold enrichment (6-mer frequency, TF over GST control).

Each sequence was assayed against ETV1 (Homo sapiens, UniProt P50549 1-477) in the same assay as above. Conditions: protein: recombinant; tags: N-terminal GST; dsDNA, one strand shown.
Sequence of ETV1 (P50549 whole entry): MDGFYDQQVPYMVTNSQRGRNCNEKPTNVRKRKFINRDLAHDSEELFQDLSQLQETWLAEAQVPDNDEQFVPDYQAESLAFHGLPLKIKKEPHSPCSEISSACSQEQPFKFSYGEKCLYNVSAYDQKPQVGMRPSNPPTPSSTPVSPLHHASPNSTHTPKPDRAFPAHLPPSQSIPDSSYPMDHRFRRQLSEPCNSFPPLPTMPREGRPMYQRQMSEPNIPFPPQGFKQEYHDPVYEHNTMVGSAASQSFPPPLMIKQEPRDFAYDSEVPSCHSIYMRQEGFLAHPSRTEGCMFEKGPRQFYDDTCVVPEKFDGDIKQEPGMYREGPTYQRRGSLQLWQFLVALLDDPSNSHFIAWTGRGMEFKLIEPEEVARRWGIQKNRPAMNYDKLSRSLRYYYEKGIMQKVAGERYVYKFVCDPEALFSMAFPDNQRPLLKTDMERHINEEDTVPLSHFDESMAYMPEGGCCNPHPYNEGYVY
Procedure, shortened: as §1
With ATTGAT the binding signal was 1.39 fold enrichment (6-mer frequency, TF over GST control). In the case of CATCTA, the binding signal is reported as 1.16 fold enrichment (6-mer frequency, TF over GST control). For CTGATT, the binding signal was 1.27 fold enrichment (6-mer frequency, TF over GST control). CGAATA was tested, and the binding signal was 1.19 fold enrichment (6-mer frequency, TF over GST control). In the case of AAGAAA, the binding signal is reported as 1.2 fold enrichment (6-mer frequency, TF over GST control). With AGTATT the binding signal was 1.19 fold enrichment (6-mer frequency, TF over GST control). TAAATG was tested, and the binding signal was 1.37 fold enrichment (6-mer frequency, TF over GST control). In the case of TTTTGT, the binding signal is reported as 1.32 fold enrichment (6-mer frequency, TF over GST control). With TCTGCT the binding signal was 1.32 fold enrichment (6-mer frequency, TF over GST control). TTGAAA was tested, and the binding signal was 1.16 fold enrichment (6-mer frequency, TF over GST control). With ACAATA the binding signal was 1.13 fold enrichment (6-mer frequency, TF over GST control). CCTAAG was tested, and the binding signal was 1.09 fold enrichment (6-mer frequency, TF over GST control). For CTCAAT, the binding signal was 1.27 fold enrichment (6-mer frequency, TF over GST control). With TACATA the binding signal was 1.25 fold enrichment (6-mer frequency, TF over GST control). With TATTTT the binding signal was 1.48 fold enrichment (6-mer frequency, TF over GST control). For TTAATG, the binding signal was 1.29 fold enrichment (6-mer frequency, TF over GST control). For ATCGAT, the binding signal was 1.07 fold enrichment (6-mer frequency, TF over GST control). With TCCATT the binding signal was 1.26 fold enrichment (6-mer frequency, TF over GST control). With CGTTAA the binding signal was 1.09 fold enrichment (6-mer frequency, TF over GST control). For TCTAGC, the binding signal was 1.21 fold enrichment (6-mer frequency, TF over GST control). With ATGCTA the binding signal was 1.31 fold enrichment (6-mer frequency, TF over GST control). In the case of TTATGT, the binding signal is reported as 1.29 fold enrichment (6-mer frequency, TF over GST control). In the case of TCTTGA, the binding signal is reported as 1.17 fold enrichment (6-mer frequency, TF over GST control). ATGCTT was tested, and the binding signal was 1.3 fold enrichment (6-mer frequency, TF over GST control). With CATCCT the binding signal was 1.55 fold enrichment (6-mer frequency, TF over GST control). With ACTGAT the binding signal was 1.32 fold enrichment (6-mer frequency, TF over GST control). In the case of TTACTC, the binding signal is reported as 1.32 fold enrichment (6-mer frequency, TF over GST control). With TTGCCC the binding signal was 1.22 fold enrichment (6-mer frequency, TF over GST control). ACGTCC was tested, and the binding signal was 1.63 fold enrichment (6-mer frequency, TF over GST control). For AATGTT, the binding signal was 1.66 fold enrichment (6-mer frequency, TF over GST control). With AATAGT the binding signal was 1.17 fold enrichment (6-mer frequency, TF over GST control). In the case of CCAATC, the binding signal is reported as 1.13 fold enrichment (6-mer frequency, TF over GST control). In the case of GTATCC, the binding signal is reported as 1.86 fold enrichment (6-mer frequency, TF over GST control). With ACAATT the binding signal was 1.24 fold enrichment (6-mer frequency, TF over GST control). With TTCTTT the binding signal was 1.29 fold enrichment (6-mer frequency, TF over GST control). In the case of TAAAAC, the binding signal is reported as 1.18 fold enrichment (6-mer frequency, TF over GST control). For TCCTTC, the binding signal was 2.05 fold enrichment (6-mer frequency, TF over GST control). TTCGTA was tested, and the binding signal was 1.25 fold enrichment (6-mer frequency, TF over GST control). TAGCTA was tested, and the binding signal was 1.27 fold enrichment (6-mer frequency, TF over GST control). TATTTG was tested, and the binding signal was 1.4 fold enrichment (6-mer frequency, TF over GST control).

These sequences were tested against T1, ERF (Homo sapiens, UniProt P50548 1-548) in the same assay as above. Conditions: protein: recombinant; tags: N-terminal GST; dsDNA, one strand shown.
T1 sequence: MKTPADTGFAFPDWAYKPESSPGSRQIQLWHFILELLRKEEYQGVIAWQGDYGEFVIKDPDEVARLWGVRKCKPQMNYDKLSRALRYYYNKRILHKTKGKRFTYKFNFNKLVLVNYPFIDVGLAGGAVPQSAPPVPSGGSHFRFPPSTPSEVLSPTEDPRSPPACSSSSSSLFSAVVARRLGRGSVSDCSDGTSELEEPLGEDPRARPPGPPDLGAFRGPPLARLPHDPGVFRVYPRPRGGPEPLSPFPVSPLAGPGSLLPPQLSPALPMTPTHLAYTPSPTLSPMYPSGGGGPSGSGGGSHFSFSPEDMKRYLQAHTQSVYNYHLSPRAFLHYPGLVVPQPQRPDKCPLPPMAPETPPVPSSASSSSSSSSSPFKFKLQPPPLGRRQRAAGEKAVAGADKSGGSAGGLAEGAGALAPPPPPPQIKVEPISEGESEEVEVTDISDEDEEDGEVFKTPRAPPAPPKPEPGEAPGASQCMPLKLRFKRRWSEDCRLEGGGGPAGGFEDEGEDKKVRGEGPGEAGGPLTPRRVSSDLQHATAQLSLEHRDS
Procedure, shortened: as §1
In the case of ATTGAT, the binding signal is reported as 1.34 fold enrichment (6-mer frequency, TF over GST control). With CATCTA the binding signal was 1.19 fold enrichment (6-mer frequency, TF over GST control). In the case of CTGATT, the binding signal is reported as 1.21 fold enrichment (6-mer frequency, TF over GST control). CGAATA was tested, and the binding signal was 1.19 fold enrichment (6-mer frequency, TF over GST control). For AAGAAA, the binding signal was 1.24 fold enrichment (6-mer frequency, TF over GST control). In the case of AGTATT, the binding signal is reported as 1.3 fold enrichment (6-mer frequency, TF over GST control). TAAATG was tested, and the binding signal was 1.24 fold enrichment (6-mer frequency, TF over GST control). With TTTTGT the binding signal was 1.33 fold enrichment (6-mer frequency, TF over GST control). In the case of TCTGCT, the binding signal is reported as 1.52 fold enrichment (6-mer frequency, TF over GST control). With TTGAAA the binding signal was 1.13 fold enrichment (6-mer frequency, TF over GST control). In the case of ACAATA, the binding signal is reported as 1.21 fold enrichment (6-mer frequency, TF over GST control). In the case of CCTAAG, the binding signal is reported as 1.11 fold enrichment (6-mer frequency, TF over GST control). In the case of CTCAAT, the binding signal is reported as 1.22 fold enrichment (6-mer frequency, TF over GST control). For TACATA, the binding signal was 1.33 fold enrichment (6-mer frequency, TF over GST control). With TATTTT the binding signal was 1.19 fold enrichment (6-mer frequency, TF over GST control). With TTAATG the binding signal was 1.05 fold enrichment (6-mer frequency, TF over GST control). ATCGAT was tested, and the binding signal was 1.13 fold enrichment (6-mer frequency, TF over GST control). TCCATT was tested, and the binding signal was 1.23 fold enrichment (6-mer frequency, TF over GST control). With CGTTAA the binding signal was 1.06 fold enrichment (6-mer frequency, TF over GST control). In the case of TCTAGC, the binding signal is reported as 1.35 fold enrichment (6-mer frequency, TF over GST control).
